Assay results: the supplement of paper PMC6522484
± gives the standard deviation of the averaged measurements.

How the values were obtained:
DLD1 [1] = test: cell viability (CellTiter-Glo) relative to plate median (fraction of plate median); higher = more viable cells; conditions: 5 µM; treatment time 24 h; reporter: 7TFP
In short: (§1)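 Normalisation used webcellHTS2 in additive mode without log transformation, scaling each well's luminescence to the plate median. The luminescence was firefly luciferase or CellTiterGlo, read on a Tecan F500 from parallel plates of colorectal cancer cells stably transduced with lentiviral TCF/Wnt firefly luciferase reporters. Those cells had been given library compounds at a final 5 µM for 24 h, and two independent replicates were averaged.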

HCT116 = test: as above; conditions: 5 µM; treatment time 24 h; reporter: TCF4/Wnt
In short: as §1

SW480 [2] = test: as above; conditions: 5 µM; treatment time 24 h; reporter: 7TFP
In short: as §1

DLD1 [3] = test: TCF/Wnt firefly luciferase reporter signal relative to plate median (fraction of plate median); higher = higher Wnt reporter signal; conditions: 5 µM; treatment time 24 h; reporter: 7TFP
In short: as §1

SW480 [4] = test: as above; conditions: 5 µM; treatment time 24 h; reporter: 7TFP
In short: as §1

Structure (SMILES)	cell viability (DLD1 [1])	cell viability (HCT116)	cell viability (SW480 [2])	TCF/Wnt firefly luciferase reporter signal (DLD1 [3])	TCF/Wnt firefly luciferase reporter signal (SW480 [4])
N[C@@H](Cc1c[nH]c2ccccc12)C(=O)O	1.07 ± 0.078	1.07 ± 0.014	1.03 ± 0.014	1.21 ± 0.028	1.1 ± 0.05
O=C(O)c1c[nH]c2ccccc12 [Indole-3-carboxylic acid]	0.977 ± 0.011	0.868 ± 0.083	0.9405 ± 0.005	0.83 ± 0.12	0.968 ± 0.21
Fc1ccc([C@@H]2CCNC[C@H]2COc2ccc3c(c2)OCO3)cc1	0.977 ± 0.021	1.02 ± 0.12	1.02 ± 0.021	1.1 ± 0.085	1.13 ± 0.042
COC(=O)[C@]1(C)CCC[C@]2(C)c3ccc(C(C)C)cc3C(=O)CC12 (stereo not given in full)	1.1 ± 0.13	1.03 ± 0.081	1.05 ± 0.028	1.07 ± 0.25	1.07
CO[C@H]1/C=C/O[C@@]2(C)Oc3c(C)c(O)c4c(O)c(c(/C=N/N5CCN(C)CC5)c(O)c4c3C2=O)NC(=O)/C(C)=C\C=C\[C@H](C)[C@H](O)[C@@H](C)[C@@H](O)[C@@H](C)[C@H](OC(C)=O)[C@@H]1C	1.01 ± 0.064	1.07 ± 0.13	1.05 ± 0.028	1.01 ± 0.037	1.08 ± 0.057
C[C@@](Cc1ccc(O)c(O)c1)(NN)C(=O)O	1.01 ± 0.015	0.981 ± 0.098	1.02 ± 0.067	0.8725 ± 0.005	0.95 ± 0.13
CCCCCCCCCCCC1=C(O)C(=O)C=C(O)C1=O	1.01 ± 0.06	1.12 ± 0.071	0.9665 ± 0.00071	1.1 ± 0.028	1.075 ± 0.0071
CC(C)C(=O)Nc1ccc([N+](=O)[O-])c(C(F)(F)F)c1	1.055 ± 0.0071	0.984 ± 0.037	1.02 ± 0.029	0.924 ± 0.047	0.9955 ± 0.0064
C[C@](N)(Cc1ccc(O)cc1)C(=O)O [alpha-METHYL-L-TYROSINE]	1.08 ± 0.11	1.07 ± 0.078	0.944 ± 0.016	0.896 ± 0.02	0.974 ± 0.11
CC(C)(O)CC[C@@H](O)[C@](C)(O)[C@H]1CC[C@@]2(O)C3=CC(=O)[C@@H]4C[C@@H](O)[C@@H](O)C[C@]4(C)[C@H]3CC[C@]12C	0.977 ± 0.021	1.08 ± 0.042	1.01	1.1 ± 0.21	1.14 ± 0.064
CCN(CC)CCCC(C)Nc1c2ccc(Cl)cc2nc2ccc(OC)cc12 (stereo not given)	1.02 ± 0.014	0.886 ± 0.19	1.05 ± 0.014	1.11 ± 0.042	0.888 ± 0.036
O=C1c2ccc(O)c(O)c2C(=O)c2c(O)ccc(O)c21	0.966 ± 0.048	0.877 ± 0.023	0.964 ± 0.03	1.09 ± 0.092	1.1 ± 0.085
COc1ccc2c(c1)OC[C@@H](Cc1ccc(OC)c(OC)c1)[C@H]2O	1.09 ± 0.078	1.06 ± 0.11	0.993 ± 0.095	0.944 ± 0.011	0.94 ± 0.018
CC(C)CCC[C@@H](C)C1CC[C@H]2[C@@H]3CCC4CC(=O)CC[C@]4(C)[C@H]3CC[C@]12C (stereo not given in full)	0.999 ± 0.016	1.01 ± 0.031	1.02 ± 0.021	0.955 ± 0.045	0.97 ± 0.071
COc1cc([C@@H]2c3cc4c(cc3[C@@H](O[C@@H]3O[C@@H]5CO[C@@H](c6cccs6)O[C@H]5[C@H](O)[C@H]3O)[C@H]3COC(=O)[C@H]23)OCO4)cc(OC)c1O	0.946 ± 0.047	0.747 ± 0.0014	0.952 ± 0.14	0.738 ± 0.032	0.868
COC(=O)c1c(C)cc(OC(=O)c2c(C)cc(O)c(C=O)c2O)c(C)c1O	1.06 ± 0.021	1.07 ± 0.092	1.06 ± 0.064	1 ± 0.14	1.04 ± 0.028
O=CN(O)CCCC(NC(=O)C(CO)NC(=O)C1COC(c2ccccc2O)=N1)C(=O)NCCC(=O)NC1CCCN(O)C1=O (stereo not given) [Oxachelin]	0.9715 ± 0.0092	1.07 ± 0.16	1.03 ± 0.059	1.11 ± 0.021	1.03 ± 0.085
N=C(N)NCCCCN	1 ± 0.054	1.15 ± 0.014	1.02 ± 0.058	1.02 ± 0.04	1.09 ± 0.071
CCn1cc(C(=O)O)c(=O)c2cc(F)c(N3CCNC(C)C3)c(F)c21 (stereo not given)	0.971 ± 0.056	1.05 ± 0.057	0.98 ± 0.012	1.13 ± 0.057	0.997 ± 0.061
CN(C)c1ccc(C(=C2C=CC(=[N+](C)C)C=C2)c2ccc(N(C)C)cc2)cc1	0.703 ± 0.016	0.381 ± 0.17	0.679 ± 0.013	0.529 ± 0.091	0.465 ± 0.012
CC(=O)O[C@@](C)(CCC=C(C)C)C1CC=C(C)CC1 (stereo not given in full)	0.974 ± 0.066	1.02 ± 0.021	0.993 ± 0.067	0.9845 ± 0.0021	1.08 ± 0.028
CCOC(=O)c1c(C)cc(OC)cc1O	0.947 ± 0.033	0.908 ± 0.03	0.954 ± 0.066	0.874 ± 0.021	1.04 ± 0.064
C[C@@H]1[C@H](O)[C@@H](C)/C=C/C=C/C=C/C=C/C=C/C=C/C=C/[C@H](O[C@@H]2O[C@H](C)[C@@H](O)[C@H](N)[C@@H]2O)C[C@@H]2O[C@](O)(C[C@@H](O)C[C@@H](O)[C@H](O)CC[C@@H](O)C[C@@H](O)CC(=O)O[C@H]1C)C[C@H](O)[C@H]2C(=O)O	1.04 ± 0.076	1 ± 0.096	1.02 ± 0.089	1.06 ± 0.14	1.01 ± 0.018
COc1cccc2c1C(=O)c1c(O)c3c(c(O)c1C2=O)C[C@@](O)(C(C)=O)C[C@@H]3O[C@H]1C[C@H](N)[C@H](O)[C@H](C)O1	0.958 ± 0.027	0.575 ± 0.037	1.03 ± 0.1	0.781 ± 0.21	0.564 ± 0.26
OCC(O)CN1CCN(c2ccccc2)CC1 (stereo not given)	0.979 ± 0.058	0.995 ± 0.035	0.964 ± 0.033	0.83 ± 0.029	0.9255 ± 0.005
C[C@@H]1C(=O)O[C@H]2C[C@@]34[C@H]5C[C@@H](C(C)(C)C)[C@]36[C@@H](OC(=O)[C@@H]6O)O[C@@]4(C(=O)O5)[C@]21O	1.07 ± 0.021	1.11 ± 0.064	0.99 ± 0.015	1.15 ± 0.021	1.03 ± 0.11
